PubChem BioAssay (NCI)
Compounds without any hit were thinned out: in the full panel of roughly 79,000, 15% have a hit. Values without a mark were called inactive. Calls of active or inactive are those of the source. Rule as the data show it: active = growth inhibition above about 70%; inactive = the rest. Where a SMILES comes first, the peptide text is derived from it. The star is where a group is joined. Trt = c1ccc(C(c2ccccc2)(c2ccccc2)*)cc1

How the values were obtained:
[1] = NCI Yeast Anticancer Drug Screen. Data for the rad50 strain (AID 155);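 also: 0% = growth of vehicle-only cultures of the same strain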; settings: S. cerevisiae rad50 strain growth inhibition; at 50.0 µM; active compounds read high
In short: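 Relative growth inhibition (compound vs vehicle) was measured in yeast with a defined repair-gene alteration.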

[2] = NCI Yeast Anticancer Drug Screen. Data for the mec2-1 strain (AID 157); settings: S. cerevisiae mec2-1 strain, at 50.0 µM, active compounds read high
In short: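 Mutant yeast (mec2-1) grown with compound; growth inhibition relative to vehicle control reported.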

[3] = NCI Yeast Anticancer Drug Screen. Data for the sgs1 mgt1 strain (AID 161);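 also: 0% = growth of cultures given vehicle only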; settings: S. cerevisiae sgs1 mgt1 strain, at 50.0 µM, active compounds read high
In short: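 Yeast cells carrying a defined DNA-repair defect were exposed to test compounds. Growth inhibition was measured relative to vehicle-treated controls.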

[4] = NCI Yeast Anticancer Drug Screen. Data for the cln2 rad14 strain (AID 165);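 also: 0% = growth equal to vehicle treated cultures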; settings: S. cerevisiae cln2 rad14 strain, at 50.0 µM, active compounds read high
In short: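 Readout is yeast growth inhibition versus vehicle-treated controls, using a strain with cln2 and rad14 alterations exposed to compound.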

[5] = NCI Yeast Anticancer Drug Screen. Data for the bub3 strain (AID 167); settings: S. cerevisiae bub3 mutant strain, at 50.0 µM, active compounds read high
In short: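 Screening used yeast with an engineered genetic alteration affecting cell cycle control. Compound-exposed cultures were compared with vehicle cultures, and reduced growth was taken as inhibition.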

[6] = NCI Yeast Anticancer Drug Screen. Data for the mlh1 rad18 strain (AID 175); settings: S. cerevisiae mlh1 rad18 strain growth inhibition; at 50.0 µM; active compounds read high
In short: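 Genetically defined yeast (DNA repair-deficient) exposed to compounds; growth inhibition determined relative to vehicle.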

SMILES	growth inhibition [1]	growth inhibition [2]	growth inhibition [3]	growth inhibition [4]	growth inhibition [5]	growth inhibition [6]
Clc1ccc(Cl)c2c(Br)cncc12	37.4%	10.8%	12.9%	7.05%	17.5%	22.1%
CC(=O)C(=CC=C(c1ccc(N(C)C)cc1)c1ccc(N(C)C)cc1)C(C)=O	-45.3%	-8.55%	9.5%	-14.8%	12.7%	-13.6%
CC1CCC(O)(C(C)(C(=O)O)c2ccccc2)CC1 (stereo unspecified)	-19.7%	-16.8%	-5.65%	-35.6%	-54.8%	-8.45%
C1COC2OCCOC2O1 (stereo unspecified)	5.2%	-2.05%	4.6%	-2.55%	1.4%	0.7%
O=C(c1ccccc1)C1(c2ccccc2)C(C(=O)c2ccccc2)(c2ccccc2)S1(=O)=O (stereo unspecified)	-19.8%	-13.5%	-8.05%	-38.8%	-6.6%	-15.3%
CCOC(=O)CNC(=O)C(Cc1cnc[nH]1)NC(=O)CNC(=O)OCc1ccccc1 (stereo unspecified)	1.15%	-2.15%	9.75%	-23.9%	1.1%	9.2%
Nc1ccc(C(=O)NN2C(=O)C(Cl)C2c2ccccc2Cl)cc1 (stereo unspecified)	45.2%	32.7%	27.9%	38.8%	38.3%	31.5%
CC(=O)N(C)c1ccc(NC(=O)/C=C/c2ccccc2)cc1	0.15%	4.25%	15.7%	-9.85%	28.1%	17.1%
COc1cccc(NC(=S)NC(=O)c2ccccc2)c1	82% (active)	60.8%	96.2% (active)	37%	95.6% (active)	45.7%
N#CSCc1c(Cl)c(Cl)c(CSC#N)c(Cl)c1Cl	-13.8%	-7.15%	2.15%	-18.9%	5.85%	-12.4%
CCOc1nc(N)nc(C)c1N=Nc1cccc([N+](=O)[O-])c1	20.9%	8.55%	7%	-7.35%	36%	32%
CN1CCc2sccc2C(c2ccccc2)O1 (stereo unspecified)	0.75%	16.1%	-3.8%	0.65%	17.2%	-3.4%
O=C(c1ccncc1)C(C(c1ccccc1)N1CCOCC1)N1CCOCC1 (stereo unspecified)	25.8%	8.25%	34%	39.5%	13.6%	4.4%
O=S(=O)(c1ccc(Br)cc1)N1CCN(S(=O)(=O)c2ccc(Br)cc2)CC1	-24.4%	-23.9%	-35.2%	-43.2%	-23.4%	-10.1%
NC(CCCCC1CCCCC1)C(=O)O (stereo unspecified)	-5.75%	-29.4%	-18.1%	-37.4%	-28.4%	-2.95%
COC(=O)CCCN1C(=O)c2ccccc2C1=O	-8.15%	-12.7%	-20.8%	-69.8%	5.6%	-3.95%
N#CC(c1ccccc1)N(CCc1ccccc1)C(=O)Oc1ccccc1 (stereo unspecified)	-14.6%	-19.6%	-8.3%	-18.2%	-40.3%	-30.9%
CCOc1ccc(NC(=O)CCCCCCCCC(=O)Nc2ccc(OCC)cc2)cc1	6.8%	3.2%	-11.8%	-1.9%	-4.8%	19.8%

SMILES	growth inhibition [1]	growth inhibition [2]	growth inhibition [3]	growth inhibition [4]	growth inhibition [5]	growth inhibition [6]
CCOC(=O)C(C)C(CCC#N)(C(=O)OCC)C(=O)OCC (stereo unspecified)	-9.9%	-24.1%	-24%	-0.35%	-11.8%	-9.3%
Oc1ccc([C@H]2Oc3c(c(O)cc4c3C3c5c(O)cc(O)cc5OC(c5ccc(O)cc5)(O4)[C@H]3O)CC2O)cc1 (stereo partly specified)	1.85%	-4.6%	-20.9%	-4.65%	-7%	-5.75%
C/C(=C/c1c(C)[nH]c(=O)[nH]c1=O)C(=O)O	10.9%	13.6%	-3.75%	-29.8%	8.75%	-3.75%
C/C(CC1SCCCS1)=C(/C)CC1SCCCS1	-34.8%	-38.6%	-23.1%	-5%	2.25%	-45%
CCOC(=O)C1CC(=O)N(Cc2ccccc2)C(=O)N1 (stereo unspecified)	-11.1%	1.8%	-17.6%	-16.9%	22.1%	-3.5%
Cc1ccc(Cc2ccccc2C(=O)O)cc1	-5.95%	1.55%	-2.3%	-42.9%	-2.45%	-6.05%
C[N+](C)(CCO)CCO	3.15%	-8%	-8.5%	14.8%	0.85%	13.1%
Nc1[nH]c(=O)ncc1-c1cccc(Cl)c1	-6.45%	-4.15%	11.6%	-7.8%	5.2%	33.1%
Cc1cc(=O)[nH]c2cc(O)c(C(=O)O)cc12	-2.95%	3.7%	-0.3%	-54.5%	1.6%	-8.15%
COC(=O)C(NC(=O)C(N)CSC(c1ccccc1)(c1ccccc1)c1ccccc1)C(C)C (stereo unspecified) (H-Cys(Trt)-Val-OMe; configuration not given here)	97.3% (active)	98.6% (active)	98.7% (active)	95.2% (active)	97.6% (active)	98.5% (active)
O=C(N=c1ccc2nc(=O)[nH]n(O)c-2c1)C(F)(F)F	-12.1%	5.5%	-13.4%	-10.3%	-46.6%	-32.7%
CCc1ccccc1NC(=O)C(=O)C(C(=O)c1ccc(OC)cc1)c1ccc(OC)cc1 (stereo unspecified)	19%	11.9%	5.4%	16.4%	4.45%	9.05%
CCC1(O)CC2CN(CCc3c([nH]c4ccccc34)C(C(=O)OC)(c3cc4c(cc3OC)N(C)C3C(O)(C(N)=O)C(O)C5(CC)C=CCN6CCC43C65)C2)C1 (stereo unspecified) (tested in a mixture with another compound)	-2.3%	-21.1%	-0.35%	2.7%	1.05%	20.7%
O=C(Nc1ccc(F)cc1)C(=O)C(C1OC(=O)c2ccccc21)[N+](=O)[O-] (stereo unspecified)	14.9%	6.15%	8.7%	14.1%	10.8%	15.8%
OC1CC2C3CCC(C3)C2C1O (stereo unspecified)	-11.8%	-6.35%	-10.4%	-7.45%	9.55%	-2.95%
CC(=O)c1ccc(N2C(=O)C3c4[nH]c5ccccc5c4C4CCC(C(C)(C)C)CC4C3C2=O)cc1 (stereo unspecified)	42.8%	-2.7%	0.5%	63%	16%	18.4%
COC1CC(N=[N+]=[N-])C(OS(C)(=O)=O)C(C)O1 (stereo unspecified)	-2.35%	22.1%	1.7%	3.7%	-9%	14.8%
NC(=O)c1ccc2c(ccc3ccccc32)c1	48.5%	4.75%	5.05%	-36%	-1.8%	-2.75%
